Holding throughout (test): DAPPL (digital affinity profiling via proximity ligation, sequencing); 10 mM Tris-HCl pH 7.5, 50 mM NaCl, 1 mM DTT, 4% glycerol, room temperature, 30 min; GST-TFs on glutathione beads, 16-mer random dsDNA library, 0.1% formaldehyde crosslink after washing; high values mean tight binding
Details in all cases: protein: recombinant; tags: N-terminal GST; dsDNA, one strand shown

The target in assay [1] is T1, FLI1 (Homo sapiens, UniProt Q01543 1-452).
T1 sequence: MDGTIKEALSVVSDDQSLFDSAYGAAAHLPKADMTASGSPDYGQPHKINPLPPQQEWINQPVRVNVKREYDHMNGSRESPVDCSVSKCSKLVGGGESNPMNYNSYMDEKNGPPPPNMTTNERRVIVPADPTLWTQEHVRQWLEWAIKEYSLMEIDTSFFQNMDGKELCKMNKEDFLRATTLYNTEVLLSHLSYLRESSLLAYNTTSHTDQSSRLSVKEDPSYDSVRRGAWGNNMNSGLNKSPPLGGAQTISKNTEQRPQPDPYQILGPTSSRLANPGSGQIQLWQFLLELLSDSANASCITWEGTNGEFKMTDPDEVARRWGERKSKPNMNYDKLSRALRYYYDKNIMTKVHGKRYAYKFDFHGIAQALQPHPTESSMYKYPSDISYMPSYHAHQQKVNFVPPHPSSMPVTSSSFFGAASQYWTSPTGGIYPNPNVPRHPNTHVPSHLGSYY
The method, boiled down:
(§1)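 Binding signal is each hexamer's read frequency for a factor divided by its frequency in the tag-only sample. The factors were GST-fused human transcription factors from yeast, captured on glutathione beads, DNA-barcoded and pooled with that sample. Pools were incubated with 200 nmole of a random double-stranded 16-mer DNA library in Tris/NaCl/DTT/glycerol buffer at room temperature for 30 min, then washed, crosslinked with 0.1% formaldehyde, proximity-ligated with BsaI/T4 ligase (1 h, 37 °C), PCR-amplified and sequenced on an Illumina NextSeq500.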

Assay [2] addresses T2, ELK1 (Homo sapiens, UniProt P19419 1-428).
T2 sequence: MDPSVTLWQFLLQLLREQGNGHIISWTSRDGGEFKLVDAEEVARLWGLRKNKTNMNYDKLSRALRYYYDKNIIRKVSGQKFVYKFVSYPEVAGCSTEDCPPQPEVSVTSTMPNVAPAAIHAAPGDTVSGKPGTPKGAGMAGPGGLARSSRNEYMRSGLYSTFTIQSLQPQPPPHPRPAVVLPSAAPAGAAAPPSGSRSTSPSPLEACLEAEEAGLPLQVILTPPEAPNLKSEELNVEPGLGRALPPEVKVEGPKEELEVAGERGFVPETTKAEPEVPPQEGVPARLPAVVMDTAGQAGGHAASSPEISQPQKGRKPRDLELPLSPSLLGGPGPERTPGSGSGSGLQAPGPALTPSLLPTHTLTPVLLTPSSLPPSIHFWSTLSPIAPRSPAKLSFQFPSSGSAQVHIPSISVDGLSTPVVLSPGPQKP
The method, boiled down: as §1

Assay [3] deals with T3, GABPA (Homo sapiens, UniProt Q06546 1-454).
T3 sequence: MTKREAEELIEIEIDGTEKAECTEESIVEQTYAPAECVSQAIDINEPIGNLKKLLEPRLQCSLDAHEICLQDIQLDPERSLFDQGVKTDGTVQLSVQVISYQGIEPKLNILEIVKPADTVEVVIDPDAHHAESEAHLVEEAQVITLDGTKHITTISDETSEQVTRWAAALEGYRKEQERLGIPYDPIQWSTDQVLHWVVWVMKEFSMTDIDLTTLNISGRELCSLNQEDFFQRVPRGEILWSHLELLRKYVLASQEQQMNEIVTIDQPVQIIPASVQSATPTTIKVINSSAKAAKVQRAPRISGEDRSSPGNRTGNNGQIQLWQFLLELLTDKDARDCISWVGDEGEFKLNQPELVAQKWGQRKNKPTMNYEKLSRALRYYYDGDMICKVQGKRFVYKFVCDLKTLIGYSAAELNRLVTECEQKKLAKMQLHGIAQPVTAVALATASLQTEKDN
The method, boiled down: as §1

The target in assay [4] is T4, ERG (Homo sapiens, UniProt P11308 1-479).
T4 sequence: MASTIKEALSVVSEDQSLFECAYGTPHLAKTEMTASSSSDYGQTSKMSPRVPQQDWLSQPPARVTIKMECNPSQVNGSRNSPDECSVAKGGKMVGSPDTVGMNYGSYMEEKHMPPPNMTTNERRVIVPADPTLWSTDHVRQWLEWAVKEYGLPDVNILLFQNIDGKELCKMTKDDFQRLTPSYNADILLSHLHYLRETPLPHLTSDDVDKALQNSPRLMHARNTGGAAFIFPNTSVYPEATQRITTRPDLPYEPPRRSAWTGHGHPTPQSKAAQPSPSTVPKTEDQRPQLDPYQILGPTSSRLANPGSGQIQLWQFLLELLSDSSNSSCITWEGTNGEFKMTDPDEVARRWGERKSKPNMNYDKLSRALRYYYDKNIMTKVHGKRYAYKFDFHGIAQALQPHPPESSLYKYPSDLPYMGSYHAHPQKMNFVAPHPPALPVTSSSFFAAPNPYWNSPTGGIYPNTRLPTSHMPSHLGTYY
The method, boiled down: as §1

Assay [5] addresses ELF1 (Homo sapiens, UniProt P32519 1-619). The method, boiled down: as §1
Assay [6] has as its target T5, EHF (Homo sapiens, UniProt Q9NZC4 1-300).
T5 sequence: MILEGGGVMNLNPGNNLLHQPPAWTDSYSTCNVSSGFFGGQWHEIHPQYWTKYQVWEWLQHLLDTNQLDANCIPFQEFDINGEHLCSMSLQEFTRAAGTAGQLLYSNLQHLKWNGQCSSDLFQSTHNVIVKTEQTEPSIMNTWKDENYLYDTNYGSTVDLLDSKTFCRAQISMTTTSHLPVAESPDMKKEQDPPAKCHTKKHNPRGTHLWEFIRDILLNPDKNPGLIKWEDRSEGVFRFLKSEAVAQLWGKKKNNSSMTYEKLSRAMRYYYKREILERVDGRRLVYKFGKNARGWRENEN
The method, boiled down: as §1

For assay [7], the target named is SPI1 (Homo sapiens, UniProt P17947 1-270). The method, boiled down:
as §1

For assay [8], the target named is SPIB (Homo sapiens, UniProt Q01892 1-262). The method, boiled down:
as §1

Assay [9] has as its target T6, ELK3 (Homo sapiens, UniProt P41970 1-407).
T6 sequence: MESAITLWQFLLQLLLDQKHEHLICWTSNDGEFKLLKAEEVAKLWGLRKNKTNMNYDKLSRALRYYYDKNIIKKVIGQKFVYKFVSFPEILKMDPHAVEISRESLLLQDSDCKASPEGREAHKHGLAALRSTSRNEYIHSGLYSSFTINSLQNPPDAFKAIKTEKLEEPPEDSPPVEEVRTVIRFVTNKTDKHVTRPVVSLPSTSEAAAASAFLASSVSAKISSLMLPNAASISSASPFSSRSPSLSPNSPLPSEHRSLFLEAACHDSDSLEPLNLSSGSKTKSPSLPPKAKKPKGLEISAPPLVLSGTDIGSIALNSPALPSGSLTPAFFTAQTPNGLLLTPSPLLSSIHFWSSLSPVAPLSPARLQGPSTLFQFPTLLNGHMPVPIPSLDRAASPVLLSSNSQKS
The method, boiled down:
as §1

SPIB, sequence (Q01892 whole entry): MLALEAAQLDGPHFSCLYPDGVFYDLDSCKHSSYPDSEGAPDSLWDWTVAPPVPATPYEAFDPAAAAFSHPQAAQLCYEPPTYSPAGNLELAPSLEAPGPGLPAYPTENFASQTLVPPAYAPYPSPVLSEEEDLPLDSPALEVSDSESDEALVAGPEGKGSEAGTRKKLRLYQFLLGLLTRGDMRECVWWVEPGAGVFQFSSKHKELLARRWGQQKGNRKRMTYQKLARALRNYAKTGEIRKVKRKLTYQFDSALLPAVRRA
ELF1, sequence (P32519 whole entry): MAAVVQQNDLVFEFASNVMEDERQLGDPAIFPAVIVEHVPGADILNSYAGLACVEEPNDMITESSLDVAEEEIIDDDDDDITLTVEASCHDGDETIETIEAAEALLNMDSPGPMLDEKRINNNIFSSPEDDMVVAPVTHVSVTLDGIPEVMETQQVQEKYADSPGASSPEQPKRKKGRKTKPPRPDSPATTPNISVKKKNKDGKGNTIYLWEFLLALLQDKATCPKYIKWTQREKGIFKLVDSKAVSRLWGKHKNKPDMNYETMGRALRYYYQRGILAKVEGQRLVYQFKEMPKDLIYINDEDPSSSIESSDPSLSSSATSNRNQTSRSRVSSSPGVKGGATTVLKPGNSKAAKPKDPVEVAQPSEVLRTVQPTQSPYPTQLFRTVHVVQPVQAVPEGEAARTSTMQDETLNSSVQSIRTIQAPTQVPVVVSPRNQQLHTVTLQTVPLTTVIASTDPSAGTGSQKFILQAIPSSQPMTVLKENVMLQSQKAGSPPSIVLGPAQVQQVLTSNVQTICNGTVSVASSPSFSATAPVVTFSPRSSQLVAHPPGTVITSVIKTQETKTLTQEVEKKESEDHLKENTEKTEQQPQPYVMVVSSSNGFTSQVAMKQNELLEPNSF

On to TTCACT, for which the binding signal in assay [1] was 1.22 fold enrichment (6-mer frequency, TF over GST control); in assay [2], 1.32 fold enrichment (6-mer frequency, TF over GST control); in assay [3] it was 1.33 fold enrichment (6-mer frequency, TF over GST control); in assay [4], 1.36 fold enrichment (6-mer frequency, TF over GST control); in assay [5], 1.43 fold enrichment (6-mer frequency, TF over GST control); in [6] it was 1.32 fold enrichment (6-mer frequency, TF over GST control). Moreover, the binding signal was 1.33 fold enrichment (6-mer frequency, TF over GST control) in assay [7]; 1.24 fold enrichment (6-mer frequency, TF over GST control) in assay [8]; 1.37 fold enrichment (6-mer frequency, TF over GST control) in assay [9].

For the sequence TTAAGG, the binding signal in assay [1] was 1.14 fold enrichment (6-mer frequency, TF over GST control); in assay [2] it was 1.14 fold enrichment (6-mer frequency, TF over GST control); in assay [3], 1.2 fold enrichment (6-mer frequency, TF over GST control); in assay [4], 1.18 fold enrichment (6-mer frequency, TF over GST control); in assay [5], 1.13 fold enrichment (6-mer frequency, TF over GST control); in assay [6], 1.13 fold enrichment (6-mer frequency, TF over GST control). Moreover, the binding signal in assay [7] was 1.26 fold enrichment (6-mer frequency, TF over GST control); in assay [8] it was 1.15 fold enrichment (6-mer frequency, TF over GST control); in [9] it was 1.06 fold enrichment (6-mer frequency, TF over GST control).

With TAAGAT, the binding signal in assay [1] is 1.17 fold enrichment (6-mer frequency, TF over GST control); in assay [2] it was 1.26 fold enrichment (6-mer frequency, TF over GST control); in [3], 1.19 fold enrichment (6-mer frequency, TF over GST control); in assay [4], 1.21 fold enrichment (6-mer frequency, TF over GST control); in [5] it was 1.24 fold enrichment (6-mer frequency, TF over GST control); in assay [6] it was 1.3 fold enrichment (6-mer frequency, TF over GST control). Besides, the binding signal in assay [7] was 1.21 fold enrichment (6-mer frequency, TF over GST control); in assay [8] it was 1.31 fold enrichment (6-mer frequency, TF over GST control); in assay [9], 1.2 fold enrichment (6-mer frequency, TF over GST control).

In the case of CCGACC, the binding signal in assay [1] was 1.66 fold enrichment (6-mer frequency, TF over GST control); in assay [2], 1.59 fold enrichment (6-mer frequency, TF over GST control); in [3], 1.65 fold enrichment (6-mer frequency, TF over GST control); in assay [4], 1.55 fold enrichment (6-mer frequency, TF over GST control); in assay [5], 1.47 fold enrichment (6-mer frequency, TF over GST control); in assay [6] it was 1.44 fold enrichment (6-mer frequency, TF over GST control). For the same sequence, the binding signal in assay [7] is 1.42 fold enrichment (6-mer frequency, TF over GST control); in assay [8], 1.57 fold enrichment (6-mer frequency, TF over GST control); in [9], 1.8 fold enrichment (6-mer frequency, TF over GST control).

Consider TTACAA, for which the binding signal in [1] is 1.15 fold enrichment (6-mer frequency, TF over GST control); in assay [2] it was 1.17 fold enrichment (6-mer frequency, TF over GST control); in assay [3], 1.16 fold enrichment (6-mer frequency, TF over GST control); in assay [4], 1.16 fold enrichment (6-mer frequency, TF over GST control); in [5], 1.15 fold enrichment (6-mer frequency, TF over GST control); in assay [6], 1.17 fold enrichment (6-mer frequency, TF over GST control). The binding signal in [7] was 1.15 fold enrichment (6-mer frequency, TF over GST control); in assay [8], 1.07 fold enrichment (6-mer frequency, TF over GST control); in [9], 1.13 fold enrichment (6-mer frequency, TF over GST control).

As to TATAGG, the binding signal in assay [1] was 1.14 fold enrichment (6-mer frequency, TF over GST control); in assay [2], 1.06 fold enrichment (6-mer frequency, TF over GST control); in assay [3], 1.19 fold enrichment (6-mer frequency, TF over GST control); in assay [4], 1.18 fold enrichment (6-mer frequency, TF over GST control); in assay [5], 1.15 fold enrichment (6-mer frequency, TF over GST control); in assay [6], 1.28 fold enrichment (6-mer frequency, TF over GST control). For the same sequence, the binding signal in assay [7] was 1.23 fold enrichment (6-mer frequency, TF over GST control); in [8], 1.27 fold enrichment (6-mer frequency, TF over GST control); in [9], 1.08 fold enrichment (6-mer frequency, TF over GST control).

On to CCAACT, for which the binding signal in assay [1] is 1.26 fold enrichment (6-mer frequency, TF over GST control); in assay [2], 1.19 fold enrichment (6-mer frequency, TF over GST control); in assay [3] it was 1.23 fold enrichment (6-mer frequency, TF over GST control); in [4], 1.26 fold enrichment (6-mer frequency, TF over GST control); in assay [5], 1.25 fold enrichment (6-mer frequency, TF over GST control); in assay [6] it was 1.24 fold enrichment (6-mer frequency, TF over GST control). For the same sequence, the binding signal in assay [7] was 1.14 fold enrichment (6-mer frequency, TF over GST control); in [8], 1.25 fold enrichment (6-mer frequency, TF over GST control); in [9] it was 1.19 fold enrichment (6-mer frequency, TF over GST control).

On to CTCTGG, for which the binding signal in assay [1] was 1.31 fold enrichment (6-mer frequency, TF over GST control); in assay [2], 1.5 fold enrichment (6-mer frequency, TF over GST control); in assay [3], 1.3 fold enrichment (6-mer frequency, TF over GST control); in assay [4] it was 1.28 fold enrichment (6-mer frequency, TF over GST control); in [5], 1.34 fold enrichment (6-mer frequency, TF over GST control); in [6] it was 1.35 fold enrichment (6-mer frequency, TF over GST control). Further, the binding signal in assay [7] was 1.4 fold enrichment (6-mer frequency, TF over GST control); in assay [8] it was 1.12 fold enrichment (6-mer frequency, TF over GST control); in [9], 1.48 fold enrichment (6-mer frequency, TF over GST control).

Values taken from article PMC7862700, “An all-to-all approach to the identification of sequence-specific readers for epigenetic DNA modifications on cytosine”.
